Measured values reported in PubChem BioAssay AID485317 (Broad Institute, 2010).
Where “and” joins values, the source holds several entries; their conditions need not be identical. Equal entries are not always repeated. In all, about 290,000 compounds went through this assay and about 11,000 (3.8%) were called active.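 Rule for the calls: active = mean replicate inhibition above about 79%, with every replicate also reaching it (limit read from the data); inconclusive = only one of the two criteria met; inactive = mean below limit and not every replicate reaching it.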 The entries come from a sample that favours actives as a whole.

target: FAD-linked sulfhydryl oxidase ALR (Homo sapiens) (UniProt P55789); assay: ALR-catalysed DTT oxidation blockers – biochemical, H2O2 detection, HRP-luminol luminescence, single point, primary screen (AID 485317); settings: purified ALR, active compounds read high, concentration not given here
Sequence (P55789 whole entry, looked up): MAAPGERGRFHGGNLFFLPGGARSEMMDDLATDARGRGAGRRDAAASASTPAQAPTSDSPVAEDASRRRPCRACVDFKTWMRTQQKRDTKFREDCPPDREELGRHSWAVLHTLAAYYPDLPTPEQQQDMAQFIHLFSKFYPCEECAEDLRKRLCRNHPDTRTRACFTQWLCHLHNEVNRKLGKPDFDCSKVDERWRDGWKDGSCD

Row | SMILES | inhibition
1 | CCn1nc(C(=O)NNS(=O)(=O)c2cc(/C=C/C(=O)O)cc(OC)c2OC)c2ccccc2c1=O | 4% (inactive)
2 | O=C(NCC(c1cccs1)N1CCOCC1)c1cc(Cl)ccc1[N+](=O)[O-] (configuration not stated) | -35.8% (inactive)
3 | CN1CCN(S(=O)(=O)c2ccc(Nc3ccc(F)cc3)nc2)CC1 | -2.65% (inactive)
4 | O=C(c1ccc(S(=O)(=O)NCc2ccco2)cc1)N1CCN(c2ccccc2)CC1 | 33.8% (inactive)
5 | COc1cccc(NC(=O)NCc2ccc(F)cc2)c1 | -2.14% (inactive)
6 | Cc1ccccc1NC(=O)CNc1ccccc1N1CCCCC1 | 87.1% (active)
7 | COCCn1c(C)cc(C(=O)CN2c3cccc4cccc(c34)S2(=O)=O)c1C | -28.9% (inactive)
8 | COc1ccccc1OCCCCCCN1CCN(C)CC1 | -12.6% (inactive)
9 | Cc1ccc(NC(=O)C2CC2)cc1S(=O)(=O)N1CCOCC1 | -0.606% (inactive)
10 | CC(C)CC1NC(=O)c2cc(Cl)ccc2-n2c1nc1ccccc1c2=O (configuration not stated) | -5.03% (inactive)
11 | CC1=NN(C(=O)c2ccc(Br)cc2)C(O)(c2ccccc2)C1 (configuration not stated) | 82.1% (active)
12 | Nc1nnc(SCC(=O)Nc2ccc3nc(SCC(=O)Nc4ccccc4)sc3c2)s1 | -42% (inactive)
13 | CC1CCCCC12NC(=O)N(CC(=O)N1CCN(c3ccccc3)CC1)C2=O (configuration not stated) | 33.6% (inactive)
14 | Cc1cccc(CSc2nnc(C)c(=O)n2N)c1 | -4.99% (inactive)
15 | O=c1[nH]c(/C=C/c2cccc(Br)c2)nc2ccccc12 | -2.23% (inactive)
16 | CC(=O)N/N=C(\C)c1ccc(Br)cc1Br | -9.48% (inactive)
17 | COc1ccc(C(=O)c2c3ccc([N+](=O)[O-])cc3[n+]([O-])n2CCCN)cc1 | -50.8% (inactive)
18 | CC(C)C[C@H](NC(=O)N1CCn2c1nc1ccccc12)C(=O)NC1CC1 | -10.7% (inactive)
19 | O=C(CSc1nc(Nc2ccccc2)nc(N2CCOCC2)n1)Nc1cc(Cl)ccc1O | -0.209% (inactive)
20 | COc1ccc(NC(=O)CSc2nnc(-c3cccs3)n2Cc2ccco2)cc1OC | -13.2% (inactive)
21 | Cc1onc(-c2ccccc2)c1C(=O)NNC(=S)NC(=O)c1ccc(F)cc1 | 93.4% (active)
22 | CCOc1ccc(/C=C/C(=O)OCC(=O)c2ccccc2OC)cc1OC | 1.49% (inactive)
23 | CCOc1ccccc1OCC(=O)Nc1ccccc1C(=O)NC1CC1 | 20.6% (inactive)

Row | SMILES | inhibition
24 | CCOc1ccc(NC(=O)CN(C)C(=O)CCSc2ccc(F)cc2)cc1OCC | -3.71% (inactive)
25 | CC(=O)Nc1cccc(C(=O)OCC(=O)c2ccc3c(c2)OCO3)c1 | -2.29% (inactive)
26 | Cc1cc(C(=O)OCC(=O)Nc2nccs2)c2ccccc2n1 | -1.42% (inactive)
27 | C[C@@H]1NC(=O)[C@@]2(C)[C@@H](c3ccccc3)[C@H]3COc4ccccc4[C@@H]3N2C1=O | 0.598% (inactive)
28 | COc1ccc(S(=O)(=O)N2CCN(C(C)C(=O)Nc3ccc(C(C)C)cc3)CC2)cc1 (configuration not stated) | -3.15% (inactive)
29 | COc1ccc(-n2cc(CNC3CCOCC3)c(-c3cccc(F)c3)n2)cc1 | -7% (inactive)
30 | CC1CC1C(=O)OCC(=O)Nc1cccc(F)c1 (configuration not stated) | -3.36% (inactive)
31 | O=C(CCCCCNC(=O)c1ccccc1)N/N=C/c1ccccc1 | 35.5% (inactive)
32 | COC(OC)c1ccnc(SCc2ccccc2Cl)n1 | -8.94% (inactive)
33 | CC1=NNC(=O)C1CCC(=O)N/N=C\c1ccc(Cl)c(Cl)c1 (configuration not stated) | 56.7% (inactive)
34 | COc1ccc(-n2c(-c3ccc(OC)c(OC)c3)n[nH]c2=S)cc1 | 94% (active)
35 | COc1cc(/C=N/NC(=O)c2cc(C)n(-c3ccc(F)cc3)c2C)cc(OC)c1O | 64% (inactive)
36 | COc1ccc(Nc2ncnc3sc(C)cc23)cc1 | 7.07% (inactive)
37 | O=C(CCCOc1ccccc1)NCc1ccco1 | 86.9% (active)
38 | COc1ccc(C(=O)NCc2ccccc2C)cc1S(=O)(=O)NC1CCCC1 | -15.1% (inactive)
39 | Cc1ccc(/C=N/NC(=O)CSc2ccccn2)o1 | 3.05% (inactive)
40 | COc1ccc(/C=N/NC(=O)c2cccc(C(F)(F)F)c2)cc1 | -3.29% (inactive)
41 | Cn1c(Nc2cccc(Cl)c2)nc2ccccc21 | 10.5% (inactive)
42 | O=C(C1CC(=O)N(C2CCCCC2)C1)N1CCN(c2ccccc2)CC1 (configuration not stated) | 68.2% (inactive)
43 | O=C(CCNC(=O)c1ccccc1Cl)NN=Cc1ccco1 | -3.45% (inactive)
44 | COc1ccc(CNC(=O)Cc2ccc(-c3ccccc3)cc2)cc1OC | -4.45% (inactive)
45 | O=C(COC(=O)C1CC2CCCC(C1)C2=O)NC(=O)c1ccccc1 (configuration not stated) | 1.09% (inactive)
46 | Cc1ccc(S(=O)(=O)N2CCCCC2)cc1NC(=O)[C@@H]1CCCN1C(=O)c1cccs1 | -6.24% (inactive)

Row | SMILES | inhibition
47 | Cc1ccc(Nc2nc(-c3ccc(O)cc3O)cs2)nc1 | 98.8% (active)
48 | CC(=O)Nc1ccc(C(=O)NNC(=O)CCCCC(=O)NNC(=O)c2ccc(NC(C)=O)cc2)cc1 | -0.231% (inactive)
49 | COc1ccc(CCNc2cc(N3CCN(C(=O)c4ccccc4OC)CC3)ccc2[N+](=O)[O-])cc1OC | -7.83% (inactive)
50 | C=CCC1(C(=O)N(C)Cc2ccccc2)CCN(C(=O)OC(C)(C)C)CC1 | -25% (inactive)
51 | CC(C)n1c(=S)[nH]c2cc(C(F)(F)F)ccc21 | 25.9% (inactive)
52 | Cc1ccc(Sc2cc(C(=O)c3ccccc3C(=O)O)ccc2[N+](=O)[O-])cc1 | 97.5% (active)
53 | Cc1c(NC(=O)CSc2nnc(-c3cccnc3)n2N)c(=O)n(-c2ccccc2)n1C | 1.09% (inactive)
54 | CCOc1ccc2oc(C(=O)N(CC)CC(=O)Nc3ccc(NC(C)=O)cc3)c(C)c2c1 | -6.04% (inactive)
55 | O=C(CN1CCCC1)N1CCN(c2ccccc2)CC1 | 23.5% (inactive)
56 | Cc1ccc(COC(=O)CN2C(=O)NC3(CCCC3)C2=O)cc1 | -0.909% (inactive)
57 | CCN(CC)c1ccc(C2C3CCCCC3(O)CCN2CC(=O)Nc2ccccc2)cc1 (configuration not stated) | 97.5% (active)
58 | CO[C@@H]1[C@@H](OC(N)=O)[C@@H](O)C(Oc2ccc3c(O)c(NC(=O)c4ccc(O)c(CC=C(C)C)c4)c(=O)oc3c2C)OC1(C)C (some centres not stated) | 1.83% (inactive)
59 | Cc1ccc(-c2nc(C)sc2CC(=O)O)cc1 | 99.3% (active)
60 | CN(C)c1ccc(NC(=O)CSc2n[nH]c(-c3ccco3)n2)cc1 | 98.9% (active)
61 | Cc1ccc(NNC(=O)c2c(F)cccc2Cl)cc1Cl | 98.7% (active)
62 | CCOc1ccc(NC(=O)CSc2nc3c(c(=O)n2-c2ccccc2OC)SCC3)cc1 | 93.4% (active)
63 | COc1ccc(Cl)cc1NC(=O)COC(=O)c1ccc(Br)o1 | 3.97% (inactive)
64 | O=C(O)c1cc(S(=O)(=O)Nc2ccc3cn[nH]c3c2)ccc1Br | 42.7% (inactive)
65 | COc1ccc(C2=Nn3c(nnc3-c3ccccc3OC)SC2)cc1OC1CCCC1 | 0.67% (inactive)
66 | O=C(c1c(Cl)cccc1Cl)N1CCN(c2cccc3[nH]ccc23)CC1 | 98.9% (active)
67 | O=C(COc1ccc2oc3c(c2c1)CCCC3)Nc1ccccn1 | -9.11% (inactive)
68 | O=C(C1CCC1)N1CCN(S(=O)(=O)c2ccc([N+](=O)[O-])cc2)CC1 | -24.2% (inactive)
69 | COc1ccc(C(=O)NC(=S)NNC(=O)CCc2ccccc2)cc1 | 24.8% (inactive)

Row | SMILES | inhibition
70 | CCOc1cc(/C=C/C(=O)OCC(=O)NCCN2C(=O)CSC2=O)ccc1OCC(C)C | 2.31% (inactive)
71 | CC(=O)N/C(=C\c1ccccc1)C(=O)OC(C)C(=O)N(C)c1ccccc1 (configuration not stated) | 0.887% (inactive)
72 | Cc1cccc(C(=O)NCCCN(C)CCCNC(=O)c2cccc(C)c2)c1 | -2.47% (inactive)
73 | Cc1ccc(NC(=O)CCNC(=O)c2ccc([N+](=O)[O-])cc2)cc1S(=O)(=O)N1CCOCC1 | -6.28% (inactive)
74 | O=C1CCCC(O)=C1N=Nc1ccc(S(=O)(=O)N2CCOCC2)cc1 | -10.4% (inactive)
75 | COc1ccccc1C(c1nnnn1CC1CCCO1)N1CCN(c2ccccc2)CC1 (configuration not stated) | 90.9% (active)
76 | COc1ccc(C(=O)O)cc1S(=O)(=O)NC1CCN(Cc2ccccc2)CC1 | -0.811% (inactive)
77 | c1ccc(Nc2n[nH]nc2-c2ccccc2)cc1 | 100% (active)
78 | COc1ccc(N=Cc2c(O)[nH]c3ccccc23)cc1OC | 99.3% (active)
79 | COc1ccc(C(=O)COC(=O)C(O)c2ccccc2)c(OC)c1 (configuration not stated) | -0.55% (inactive)
80 | Cc1ccc(CS(=O)(=O)c2ncc(Cl)c(C(=O)Nc3nnc(C)s3)n2)cc1 | 97.5% (active)
81 | O=C(CC(=O)N/N=C\c1ccc(F)cc1)NCCc1ccccc1 | 38.6% (inactive)
82 | CCOc1ccc(OCC(=O)OC(C)C(=O)NC2CCCCC2C)cc1 (configuration not stated) | -1.89% (inactive)
83 | COc1ccc(S(=O)(=O)N2CCOC23CCN(S(=O)(=O)c2ccc([N+](=O)[O-])cc2)CC3)cc1 | 0.209% (inactive)
84 | Cc1cc(O)ccc1NC1=CC(=O)CC(C)(C)C1 | 92.3% (active)
85 | COc1ccc(C(=O)NC(=S)Nc2ccc(N3CCCC3)cc2)cc1OC | 2.05% (inactive)
86 | CC1CCN(C(=O)COC(=O)c2cc(=O)[nH]c3ccccc23)CC1 | 2.67% (inactive)
87 | CCOc1ccc(NC(=O)CN(C)C(=O)COc2cccc(CC)c2)cc1OCC | -14.9% (inactive)
88 | CCN(CC(=O)Nc1ccc(OC)cc1)C(=O)c1ccc(Cl)c(S(=O)(=O)N2CCCC2)c1 | -0.437% (inactive)
89 | COc1ncnc2c1N=C1CC(C)(C)CC(N)=C1S2 | 99% (active)
90 | C=CCn1c(P(C)(=O)O)nc2ccccc21 | -17.7% (inactive) and -5.83% (inactive)
91 | COc1ccc(NC(=O)/C(Cl)=C(/Cl)S(=O)Cc2ccc(C)cc2)cn1 (configuration not stated) | 99.1% (active)
92 | CCCCn1c(N)c(N(CC(C)C)C(=O)c2cccc(S(=O)(=O)N3CC(C)OC(C)C3)c2)c(=O)[nH]c1=O (configuration not stated) | -2.1% (inactive)
